Most compounds without a hit are left out; they make up all but 10% or so of the library.
JMJD2A Tudor inh: blocks the human JMJD2A Tudor domain; Potency, µM (top dose mostly 114 µM), inactives show at the highest dose activity change, negative = inhibition, most hits filed as inhibitors; 390,000 tested, 4.4% active; AlphaScreen JMJD2A-Tudor / H3K4me3 peptide binding; also: % is scaled to controls: 0 for no effect and ±100 for the full control effect; nearly all actives have a fitted effect of over 50% in size
G9a inh: inhibitors of human histone lysine methyltransferase G9a; 350,000 tested, 8.8% active; Q96KQ7; AID 504332; G9a H3K9 monomethylation, AlphaScreen, 2 h; Potency, µM (doses to about 102 µM), inactives show at the top dose activity, negative = inhibition, most hits filed as inhibitors; also: % is scaled to controls: 0 for no effect and ±100 for the full control effect; nearly all actives have a fitted effect of over 75% in size
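Signal arises when biotinylated H3K9 peptide, once monomethylated, bridges streptavidin donor and antibody-captured acceptor beads. Enzyme at 20 nM was preincubated 15 min with test compounds; peptide 500 nM and SAM 20 uM then reacted for 2 h.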
HP1b chromo inh: blocks HP1-beta chromodomain binding to methylated histone tails; P83916; AlphaScreen HP1-beta / biotin-H3K9me3 peptide binding; Potency, µM (series often up to 114 µM), without a hit: top-dose activity change, negative = inhibition, hits mostly inhibitors; 390,000 tested, 0.56% active; also: nearly all actives have a fitted effect of over 70% in size
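Compound inhibition of the preformed complex between 50 nM HP1-beta and 50 nM biotinylated H3K9me3 peptide was read by AlphaScreen. Buffer was PBS pH 7.4 with 0.01% Tween-20. Incubations ran 30 min at room temperature, with 10 ug/mL donor/acceptor beads.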
GLS inhibitor: glutaminase GLS (human) inhibition. O94925. Potency, µM (highest dose often 45.5 µM), without a hit: at the highest dose activity change, negative = inhibition, actives largely listed as inhibitors. 410,000 tested, 0.21% active. GLS enzymatic activity, qHTS titration; also: % is scaled to controls: 0 for no effect and ±100 for the full control effect
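Read-out is an Amplex red fluorescence increase coupled through glutamate oxidase and HRP, measured before and after 30 min room-temperature incubation. hKGA is in 45 mM KH2PO4 (pH 8.2) with 0.02% Tween-20; glutamine added as 1mM solution.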
BAZ2B inh: blocks human BAZ2B | 360,000 tested, 4.4% active | AID 504333 | Potency, µM (series often up to 114 µM), for the others: top-dose activity change, negative = inhibition, hits mostly inhibitors | AlphaScreen BAZ2B-H3K14Ac peptide displacement; also: % is scaled to controls: 0 for no effect and ±100 for the full control effect; nearly all actives have a fitted effect of over 60% in size
Target sequence (Q9UIF8 whole entry, looked up): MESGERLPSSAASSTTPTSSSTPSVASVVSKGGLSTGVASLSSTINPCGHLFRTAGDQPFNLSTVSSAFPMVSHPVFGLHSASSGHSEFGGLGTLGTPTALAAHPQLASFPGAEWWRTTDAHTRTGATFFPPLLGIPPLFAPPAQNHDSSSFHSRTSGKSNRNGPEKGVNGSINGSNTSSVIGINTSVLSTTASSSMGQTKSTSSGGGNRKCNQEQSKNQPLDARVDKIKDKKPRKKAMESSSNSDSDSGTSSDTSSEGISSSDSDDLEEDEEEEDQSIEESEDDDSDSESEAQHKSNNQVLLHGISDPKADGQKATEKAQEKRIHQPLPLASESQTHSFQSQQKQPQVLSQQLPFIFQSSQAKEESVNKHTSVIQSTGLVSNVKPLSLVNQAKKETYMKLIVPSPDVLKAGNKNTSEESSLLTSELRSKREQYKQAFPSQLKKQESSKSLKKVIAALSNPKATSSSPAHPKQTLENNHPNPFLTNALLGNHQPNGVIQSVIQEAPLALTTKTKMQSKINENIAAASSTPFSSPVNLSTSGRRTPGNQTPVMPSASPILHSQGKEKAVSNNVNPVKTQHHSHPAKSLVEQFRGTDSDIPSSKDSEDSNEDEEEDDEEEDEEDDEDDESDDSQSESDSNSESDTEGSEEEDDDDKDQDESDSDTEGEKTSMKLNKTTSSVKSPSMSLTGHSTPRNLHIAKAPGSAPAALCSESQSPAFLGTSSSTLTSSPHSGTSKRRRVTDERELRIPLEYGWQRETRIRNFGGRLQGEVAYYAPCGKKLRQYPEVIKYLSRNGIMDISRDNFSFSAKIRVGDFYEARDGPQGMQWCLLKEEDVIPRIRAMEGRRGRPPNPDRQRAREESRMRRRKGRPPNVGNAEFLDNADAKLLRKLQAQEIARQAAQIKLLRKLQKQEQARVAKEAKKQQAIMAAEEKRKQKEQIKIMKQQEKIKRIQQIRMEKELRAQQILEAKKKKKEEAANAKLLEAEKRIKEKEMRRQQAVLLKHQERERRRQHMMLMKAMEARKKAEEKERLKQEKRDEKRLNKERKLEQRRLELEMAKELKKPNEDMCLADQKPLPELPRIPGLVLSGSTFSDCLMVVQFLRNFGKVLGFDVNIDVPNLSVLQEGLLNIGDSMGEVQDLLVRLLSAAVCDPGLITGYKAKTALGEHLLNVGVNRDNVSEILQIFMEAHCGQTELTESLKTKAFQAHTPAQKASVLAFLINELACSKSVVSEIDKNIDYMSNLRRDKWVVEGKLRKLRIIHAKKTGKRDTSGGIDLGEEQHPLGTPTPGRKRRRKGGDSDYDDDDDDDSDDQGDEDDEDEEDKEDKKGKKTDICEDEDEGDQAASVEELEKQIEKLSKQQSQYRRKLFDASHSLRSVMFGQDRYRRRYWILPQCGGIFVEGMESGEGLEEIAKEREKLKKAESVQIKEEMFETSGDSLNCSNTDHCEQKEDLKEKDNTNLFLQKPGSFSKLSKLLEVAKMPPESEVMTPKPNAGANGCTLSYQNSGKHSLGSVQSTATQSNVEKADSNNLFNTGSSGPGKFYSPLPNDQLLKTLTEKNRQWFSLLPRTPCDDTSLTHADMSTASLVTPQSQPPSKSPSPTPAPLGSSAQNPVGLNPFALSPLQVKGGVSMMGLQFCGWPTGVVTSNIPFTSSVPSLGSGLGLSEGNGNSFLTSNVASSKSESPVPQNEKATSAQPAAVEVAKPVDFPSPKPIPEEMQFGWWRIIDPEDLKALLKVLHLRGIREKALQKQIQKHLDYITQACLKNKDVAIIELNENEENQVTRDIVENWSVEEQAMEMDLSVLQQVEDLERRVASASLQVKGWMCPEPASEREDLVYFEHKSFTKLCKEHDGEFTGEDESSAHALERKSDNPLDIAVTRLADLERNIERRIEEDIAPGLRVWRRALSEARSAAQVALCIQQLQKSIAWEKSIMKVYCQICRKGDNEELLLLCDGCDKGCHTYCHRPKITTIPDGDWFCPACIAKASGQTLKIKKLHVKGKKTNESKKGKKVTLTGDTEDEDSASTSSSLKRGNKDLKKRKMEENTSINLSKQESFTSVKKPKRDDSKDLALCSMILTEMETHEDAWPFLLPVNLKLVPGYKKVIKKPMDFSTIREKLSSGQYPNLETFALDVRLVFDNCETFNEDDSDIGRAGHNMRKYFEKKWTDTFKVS
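Complex of BAZ2B and biotin-H3K14Ac (50 nM apiece) forms over 30 min at RT, then faces library compounds up to 110 uM for another 30 min; AlphaScreen beads added, 20 min dark incubation, luminescence read.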
An asterisk follows results filed as active; ? = inconclusive; . = not tested or not shown; ! = not active in a repeat; [ ] = dose if it differs, or a comment. Calls follow the shape of the dose curve; as a rule, active = well fitted curve in the direction sought with a large enough effect; inconclusive = small, poorly fitted or top-dose-only effect, or another doubt; inactive = no such curve, though single readings can be large; an effect the other way counts as inactive or inconclusive. Potency is read from the fitted curve at half-maximal effect.

SMILES	JMJD2A Tudor inh	G9a inh	HP1b chromo inh	GLS inhibitor	BAZ2B inh
O=C(O)c1ccc(/C=N/Nc2ccc(C(F)(F)F)cn2)cc1	-22.7%	-9.5%	-2.5%	13.8%	-20.2%
COc1ccc(N2CCN(CC(=O)c3ccccc3)CC2)cc1	?	11.2µM*	-2.1%	?	-20.7%
Cc1ccc(/C=C/c2onc(C)c2S(=O)(=O)N2CCC(C(=O)NCC(C)c3ccccc3)CC2)cc1 (stereo unspecified)	-18.5%	4.5%[59 µM]	17.0%[57 µM]	5.5%	-1.4%
CCOC(=O)C1CCCN(Cc2ccccc2C)C1 (stereo unspecified)	5.01µM*	2.51µM*	?	0.6%	70.8µM*
Nc1ccccc1SCC(=O)N1CCc2ccccc21	-14.6%	10.4%[12.7 µM]	5.0%	10.6%	-2.9%
O=C1C(O)=C(O)C(=O)C(O)=C1O	.	6.31µM*!	.	20µM*	.
CC(C)C[C@@H](CNCC(=O)[C@H](Cc1ccccc1)NC(=O)c1[nH]cnc1C(=O)N[C@H](CN)CC(C)C)NC(=O)c1nc[nH]c1C(=O)N[C@@H](CC(=O)O)C(=O)O	28.2µM*	.	37.0%	12.6µM*	.
CCOC(=O)c1c(C)[nH]c(C)c1C(=O)CSc1nnc(-c2ccncc2)n1C	?	?	29.1%	15.7%	-8.3%
Cc1ccc(C(=O)CSC2=C(C#N)C(c3ccco3)CC(=O)N2)c(C)c1 (stereo unspecified)	50.1µM*	?	-39.7%	1.6%	.
CCOC(=O)C1=C(C)N=c2s/c(=C\c3ccc(O)c([N+](=O)[O-])c3)c(=O)n2C1c1ccccc1OC (stereo unspecified)	10µM*	14.1µM*	?	?	8.91µM*
O=C(NC1CCCCC1)C1c2ccccc2OCC(=O)N1CCc1c[nH]c2ccccc12 (stereo unspecified)	.	.	.	15.0%	.
COc1ccc(N2CCN(C(=O)CSc3nc4[nH]ncc4c(=O)n3-c3cccc4ccccc34)CC2)cc1	-34.1%	39.8µM*	-5.5%	-9.9%	-32.8%
C=CCOc1ccc(CNn2c(C)n[nH]c2=S)cc1OC	20µM*	.	48.7%	4.9%	-0.3%
Cc1ccc(C(=O)C(NC(=O)c2ccco2)Nc2sc3c(c2C(N)=O)CCCC3)cc1 (stereo unspecified)	.	12.6µM*	.	.	?
C[C@@H]1O[C@H](CCc2cccc(Cl)c2)CC2=C1C(=O)OC(C)(C)O2	.	.	.	14.0%	.
COc1ccc(C(=O)C2CCCN(C(=O)c3cccnc3SC)C2)c(C)c1 (stereo unspecified)	-5.0%	-35.8%	32.4%	11.5%	-21.1%
O=C(CSc1cn(CC(=O)N2CCCCC2)c2ccccc12)NCc1ccc(F)cc1	-12.5%	-30.2%[59 µM]	25.1%	2.8%	?
O=C(NNc1c(Cl)cccc1Cl)c1c(F)cccc1Cl	-8.3%	-1.2%	54.5%	-1.1%	12.7%
CCOCCCNC(=S)Nc1ccc2nc(N3CCOCC3)cc(C)c2c1	-4.6%	?	29.1%	3.6%	-12.3%
CN1CCN(CC(=O)Nc2ccc(OCc3ccccc3)cc2)CC1	.	-28.9%[12.7 µM]	.	.	?
CSc1ccccc1NC(=O)c1noc2c1CCC2	50.1µM*	14.1µM*	50.1µM*	-11.1%	39.8µM*
Cc1ccc(C(=O)NC(=S)NNC(=O)COc2ccc([N+](=O)[O-])cc2)cc1	25.1µM*	3.55µM*	-18.8%	-5.4%	3.3%
Cc1cc(C)c2nc(NNC(=O)c3cc(=O)c4ccccc4o3)sc2c1	56.2µM*	8.91µM*	?	11.8%	31.6µM*
S=c1[nH]nc(-c2ccc(Cl)cc2Cl)n1-c1ccc(Cl)cc1	-25.3%	.	16.1%	?	?
S=C(NN=Cc1ccccn1)N(Cc1ccccn1)Cc1ccccn1	20µM*	.	?	29.5%	.
SMILES	JMJD2A Tudor inh	G9a inh	HP1b chromo inh	GLS inhibitor	BAZ2B inh
CC(C)Nc1nc(NC(N)=S)nc(NC(C)(C)C)n1	-14.1%	8.91µM*	5.8%	1.4%	-11.5%
Cc1ccc(-n2nc(C)c(C(=O)NCCCN3CCN(c4ccc(F)cc4)CC3)c2-n2cccc2)cc1	44.7µM*	?	-23.9%	7.9%	39.8µM*
Cc1ccnc(SCC(=O)c2cc3ccccc3o2)n1	-5.5%	44.7µM*	24.8%	4.9%	-10.8%
COC(=O)c1ccccc1NC(=O)c1cc(-c2ccco2)on1	-18.6%	39.8µM*	6.5%	9.3%	-13.7%
O=C1OCCN/C1=C\C(=O)c1ccc(Cl)cc1	?	56.2µM*	-9.7%	29.7%	-25.4%
COC(=O)c1ccccc1NC(=S)N1CCN(c2ccc(OC)cc2)CC1	56.2µM*	?	38.0%	-2.8%	.
O=S(=O)(N/N=C/c1cccnc1)c1ccc(Cl)c(Cl)c1	-16.2%	17.8µM*	13.1%	10.5%	-5.0%
CCCC(=O)Nc1cc(OC)c(OC)cc1C(=O)O	5.0%	4.5%[59 µM]	31.1%	0.8%	1.6%
Oc1ccc(Nc2nc(-c3ccccc3O)nc3ccccc23)cc1	?	50.1µM*	27.2%	29.0%	?
CC[C@H]1C(=O)[C@@H](Cc2ccccc2)[C@@H]2CCN3C(=O)CCC[C@H]1[C@H]23	-8.3%	.	36.7%	-0.6%	.
CN(Cc1ccco1)C(=O)c1ccc2c(c1)N(Cc1ccccc1F)C(=O)c1ccccc1S2	?	-31.5%[59 µM]	11.4%	-6.2%	-19.4%
COc1cc(/C=N/Nc2ccc(S(N)(=O)=O)cc2[N+](=O)[O-])cc(OC)c1O	-18.7%	.	30.4%	32.6%	?
CCN1CCc2nc3sc(C(=O)Nc4cccc(Cl)c4C)c(N)c3cc2C1	?	?	38.0%	9.6%	-20.4%
COC(=O)C1=C(C)OC(N)=C(C#N)C1c1ccccc1 (stereo unspecified)	-8.4%[57.1 µM]	-4.9%[2.33 µM]	62.3%	4.8%	0.8%
COc1cccc(C2C3=C(Nc4[nH]n(-c5ccccc5)c(=O)c42)c2ccccc2C3=O)c1 (stereo unspecified)	.	10µM*	.	.	?
COc1ccc(CCNC(=O)CCCn2c(=S)[nH]c3ccsc3c2=O)cc1OC	.	.	.	-13.3%	.
Oc1c(C(c2ccc(Cl)cc2Cl)N2CCN(Cc3ccccc3)CC2)sc2nc(-c3ccco3)nn12 (stereo unspecified)	?	12.6µM*	?	4.8%	?
O=C(COC(=O)/C=C/c1ccc(Br)o1)Nc1ccc2[nH]c(=O)[nH]c2c1	.	35.5µM*	.	.	?
CCN(CCn1cccn1)C(=O)c1cc(COc2cc(C)ccc2C)on1	44.5%	.	92.3%	8.7%	-1.0%
CN(C)c1ccc(N2C(=NC(=O)COc3ccccc3)SC3CS(=O)(=O)CC32)cc1 (stereo unspecified)	?	50.1µM*	-12.7%	42.7%	?
Cc1ccccc1OCC(=O)NC1=NCCS1	-7.7%	28.2µM*	38.5%	2.6%	-29.4%
Nc1[nH]c(=O)[nH]c(=O)c1N=Nc1ccc(C(=O)O)cc1	4.7%	8.8%	37.6%	-0.5%	-22.2%
O=C(/C=C/c1ccccc1)OCCN=C1NS(=O)(=O)c2ccccc21	-0.7%	23.9%	9.7%	-0.2%	-2.0%
S=c1[nH]nc(-c2ccco2)n1/N=C/C(Cl)=C/c1ccccc1	?	4.47µM*	?	-4.4%	?
COc1ccc(-c2nsc(SCC(=O)Nc3cc(C)on3)n2)cc1	?	3.55µM*	?	9.7%	4.2%
